USP7 block = blocks human USP7 ubiquitin-rhodamine cleavage; Q93009; AID 1645854; purified USP7, Ub-rhodamine cleavage fluorescence; actives 0.3% (n = 47,000); inhibition, % at 20 µM
USP10 inh = inhibitors of human USP10 deubiquitinase. Q14694. purified USP10, Ub-rhodamine fluorescence, 60 min. inhibition, % at 20 µM. actives 1.1% (n = 47,000)
OTUD3 inh = inhibitors of human OTUD3 deubiquitinase | Q5T2D3 | inhibition, % at 25 µM | purified OTUD3, Ub-rhodamine fluorescence, 2 h | actives 0.7% (n = 47,000)
UCHL1 inh = human UCHL1 deubiquitinase inhibition; purified UCHL1, Ub-rhodamine cleavage fluorescence; P09936; AID 1645859; actives 0.2% (n = 47,000); inhibition, % at 20 µM
USP8 block = blocks human USP8 ubiquitin-rhodamine cleavage; P40818; purified USP8, Ub-rhodamine cleavage fluorescence, 30 min; inhibition, % at 20 µM; actives 4.2% (n = 47,000); AID 1645853
An asterisk follows results filed as active. A selection: hits, their analogues and other compounds. The true share with any hit is near 4.9%. No stated cut-off is given here; in the data, active means inhibition above about 30%; inactive means the rest.

For CNc1nc(C2CCCN2C(C)=O)nc2c1CCN(S(=O)(=O)c1ccccc1Cl)C2 (stereo unspecified) the results were USP7 block 3.1, USP10 inh -2.6, OTUD3 inh 3.0, UCHL1 inh -0.5 and USP8 block 13.0.
COc1ccc(OC)c(CNC(=O)c2ccccc2-c2ncc(-c3ccc(C)cc3)o2)c1 was read as USP7 block -2.9, USP10 inh -5.7, OTUD3 inh -6.0, UCHL1 inh -1.8 and USP8 block -3.5.
Screening Cc1ccccc1N1C(=O)Nc2ccccc2S1(=O)=O returned USP7 block 0.0, USP10 inh -0.7, OTUD3 inh 0.9, UCHL1 inh 0.3 and USP8 block 2.0.
CCOC(=O)c1nnc(CS(=O)(=O)c2ccccc2)o1 was read as USP7 block 3.6, USP10 inh -0.4, OTUD3 inh 10.0, UCHL1 inh -0.8 and USP8 block 15.2.
Screening O=C(NCCN1CCOCC1)c1[nH]nc2c1CCc1ccccc1-2 returned USP7 block -1.3, USP10 inh 1.0, OTUD3 inh -2.1, UCHL1 inh -0.8 and USP8 block -2.6.
O=C(Cn1ccc2ccn(Cc3ccccc3)c2c1=O)NC1CCCC1 was read as USP7 block -8.7, USP10 inh -1.7, OTUD3 inh 8.7, UCHL1 inh 1.3 and USP8 block 14.9.
For COc1ccc(NC(=O)Cn2cc(C(=O)c3ccc(F)cc3)c(=O)c3cc(C)ccc32)cc1OC the results were USP7 block 12.8, USP10 inh 20.7, OTUD3 inh -9.1, UCHL1 inh 8.7 and USP8 block 55.4*.
Cc1ccc2nc(NC(=O)C3CC(=O)N(Cc4ccccc4)C3)sc2c1 (stereo unspecified) was read as USP7 block -25.3, USP10 inh -1.7, OTUD3 inh -13.3, UCHL1 inh 2.3 and USP8 block 31.2*.
COc1ccc(C2CC(=O)N(Cc3ccccc3F)c3ccccc3S2(=O)=O)cc1OC (stereo unspecified) was read as USP7 block -25.0, USP10 inh 10.1, OTUD3 inh -2.4, UCHL1 inh 2.4 and USP8 block 32.6*.
`Cc1ccccc1CNC(=O)N1C[C@H]2C[C@H]3[C@](C1)(CN(CC(C)C)S3(=O)=O)O2` gave USP7 block 6.8, USP10 inh 1.9, OTUD3 inh 6.1, UCHL1 inh 3.3 and USP8 block -40.4.
For COc1ccc(C(=O)Nc2cnc(-c3ccccc3)nc2)cc1 the results were USP7 block 2.1, USP10 inh 9.7, OTUD3 inh -6.5, UCHL1 inh -0.4 and USP8 block 91.6*.
Cc1ccc(S(=O)(=O)CCN2CCN(CCS(=O)(=O)c3ccc(C)cc3)CC2)cc1 was read as USP7 block 6.8, USP10 inh 1.9, OTUD3 inh 1.7, UCHL1 inh -1.8 and USP8 block 0.0.
For Cc1cccc(OCCn2c(NC(=O)c3ccc(Cl)cc3)nc3ccccc32)c1 the results were USP7 block 4.1, USP10 inh 4.5, OTUD3 inh 13.3, UCHL1 inh 1.1 and USP8 block 65.8*.
`CC1[C@@H]2[C@@H](C(=O)N3CCOCC3)C[C@H](CN1S(=O)(=O)c1ccc(Cl)cc1)N2C` (stereo partly specified) gave USP7 block 4.2, USP10 inh 0.0, OTUD3 inh 1.2, UCHL1 inh 1.8 and USP8 block 10.0.
Screening Cc1cccc(NC(=O)COc2cccc3ccc(N4CCC(C(N)=O)CC4)nc23)c1 returned USP7 block 1.3, USP10 inh 10.6, OTUD3 inh -7.4, UCHL1 inh -2.4 and USP8 block 60.6*.
O=C(Cc1cccc2ccccc12)Nc1nc2ccc(Br)cc2s1 was read as USP7 block -37.8, USP10 inh 0.0, OTUD3 inh -6.0, UCHL1 inh -0.8 and USP8 block -88.3.
For O=c1c2[nH]c3ccc(Cl)cc3c2ncn1CCc1ccccc1 the results were USP7 block 3.2, USP10 inh 3.7, OTUD3 inh 2.2, UCHL1 inh 0.2 and USP8 block 13.1.
`Cc1cc(NC(=O)Cn2c(=O)n(CCc3ccccc3)c(=O)c3ccccc32)n[nH]1` gave USP7 block -2.9, USP10 inh 8.4, OTUD3 inh 5.0, UCHL1 inh -0.7 and USP8 block 10.0.
For Nc1nc(OCc2ccccc2)c2[nH]c(/C=C/c3cccs3)nc2n1 the results were USP7 block 5.5, USP10 inh 15.4, OTUD3 inh 25.1, UCHL1 inh 3.9 and USP8 block 71.7*.

High-throughput results (PubChem)
